Screening results deposited in PubChem BioAssay by National Center for Advancing Translational Sciences (NCATS).
Compounds with a hit are over-represented: about 5.8% of the library has one in this group of screens.
KB-3-1 cytotox = kills parental KB-3-1 adenocarcinoma cells; KB-3-1 viability, CellTiter-Glo ATP luminescence, 72 h; Potency, µM (doses to about 46.1 µM), usual class: cytotoxic; hit rate 1.4% among 400,000; also: % is scaled to controls: 0 for no effect and ±100 for the full control effect; nearly all actives have a fitted effect of over 60% in size
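Using CellTiter-Glo luminescence, growth of non-resistant KB-3-1 adenocarcinoma cells is assessed 72 h after pin-tool compound addition at 37 °C. Normalized responses across the concentration series yield fitted curves.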
ALOX12 inh = ALOX12 (human) lipoxygenase inhibition. P18054. purified 12hLO, xylenol orange hydroperoxide absorbance. Potency, µM (doses to about 108 µM), for inactives: at the top dose activity change, negative = inhibition, most hits filed as inhibitors. hit rate 1.1% among 580,000; also: % is scaled to controls: 0 for no effect and ±100 for the full control effect
Target sequence (P18054 whole entry, looked up): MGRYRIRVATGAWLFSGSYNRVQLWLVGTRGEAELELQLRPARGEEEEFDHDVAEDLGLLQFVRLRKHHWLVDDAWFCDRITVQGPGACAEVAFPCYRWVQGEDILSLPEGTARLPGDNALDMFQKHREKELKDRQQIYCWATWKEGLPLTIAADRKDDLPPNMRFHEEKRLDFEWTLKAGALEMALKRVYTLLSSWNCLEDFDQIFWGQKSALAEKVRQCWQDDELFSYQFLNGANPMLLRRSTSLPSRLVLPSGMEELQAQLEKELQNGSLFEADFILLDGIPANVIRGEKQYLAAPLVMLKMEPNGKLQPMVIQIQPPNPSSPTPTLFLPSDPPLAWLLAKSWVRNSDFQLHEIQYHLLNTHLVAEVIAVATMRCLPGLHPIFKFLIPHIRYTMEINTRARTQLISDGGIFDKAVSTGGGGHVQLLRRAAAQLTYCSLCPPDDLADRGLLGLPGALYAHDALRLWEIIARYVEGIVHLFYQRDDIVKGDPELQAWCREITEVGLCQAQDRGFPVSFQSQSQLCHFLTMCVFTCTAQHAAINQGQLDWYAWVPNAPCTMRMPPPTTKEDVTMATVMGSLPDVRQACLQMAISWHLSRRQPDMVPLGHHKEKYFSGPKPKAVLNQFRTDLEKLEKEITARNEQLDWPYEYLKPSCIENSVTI
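Purified human 12hLO at 150 nM in 25 mM Hepes, 0.01% Triton X-100, pH 7.0, preincubated 15 min at room temperature with compound. Reaction started with 40 uM arachidonic acid, 30 min at room temperature. Hydroperoxide measured by Fe-xylenol orange, 573/405 nm absorbance ratio.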
MCF10A rereplic = induces DNA re-replication in MCF 10a normal breast cells | MCF 10A DNA re-replication, Hoechst nuclear intensity, 48 h | Potency, µM (titrated, usually from 46.1 µM), for the others: at the highest dose activity, positive = re-replication, most hits filed as activators | hit rate 2.9% among 350,000 | AID 624296; also: % of control where 0% means no effect; nearly all actives have a fitted effect of over 50% in size
KB-V1 MDR tox = kills drug-selected multidrug resistant KB-V1 cells; hit rate 3.4% among 400,000; KB-V1 MDR cells viability, CellTiter-Glo, 72 h; AID 1347076; Potency, µM (highest dose often 46.1 µM), hits mostly cytotoxic; also: % is scaled to controls: 0 for no effect and ±100 for the full control effect; nearly all actives have a fitted effect of over 60% in size
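Cytotoxicity toward P-gp-expressing KB-V1 cells was determined as loss of CellTiter-Glo luminescence after 72 h at 37 degrees C. Compounds were tested in quantitative HTS format across a concentration range, with curves fitted to normalized data.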
SW480 rereplic = induces DNA re-replication in SW480 colon adenocarcinoma cells. SW480 DNA re-replication, Hoechst DNA content imaging, 48 h. Potency, µM (highest dose often 46.1 µM), inactives show at the highest dose re-replication activation, hits mostly activators. hit rate 1.8% among 340,000. AID 624297; also: % of control where 0% means no effect; nearly all actives have a fitted effect of over 55% in size
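Image-based DNA-content assay: after two days of treatment, nuclei were labelled with the DNA dye Hoechst and imaged, and hits were compounds raising the count of nuclei showing high fluorescence intensity.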
PINK1 expr mod = changes PINK1 expression. PINK1 immunofluorescence, high-content cytometry, 24 h. Potency, µM (titrated, usually from 76.6 µM), for the others: at the highest dose activation (PINK1 increase), most hits filed as activators. AID 624263. hit rate 0.2% among 410,000; active = well fitted activation curve with a large enough effect; inconclusive = small, poorly fitted or top-dose-only effect; cell line not stated here; also: % of control where 0% means no effect; nearly all actives have a fitted effect of over 65% in size
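A stable cell line was treated with compounds at 5 concentrations for 24 hours, with CCCP as control. PINK1 levels and mitochondrial localization were measured by immunofluorescence with mitochondrial, cell and nuclear markers after fixation, read by laser-scanning cytometry.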
An asterisk follows results filed as active; i = inactive; ? = inconclusive; nt = no result shown; ! = repeats disagree; [ ] = remark or other dose. Unless noted, calls follow the shape of the dose curve; as a rule, active = well fitted curve in the direction sought with a large enough effect; inconclusive = small, poorly fitted or top-dose-only effect, or another doubt; inactive = no such curve, though single readings can be large; an effect the other way counts as inactive or inconclusive. Potency is read from the fitted curve at half-maximal effect.

SMILES	KB-3-1 cytotox	ALOX12 inh	MCF10A rereplic	KB-V1 MDR tox	SW480 rereplic	PINK1 expr mod
O=C1N=C(N2CCOCC2)S/C1=C/c1ccc(-c2ccccc2Cl)o1	i	-8.3%	?	i	?	1.6%
CCOC(=O)C1=C(C)OC(n2cccc2)=C(C#N)C1c1cc(OC)c(OC)c(OC)c1 (centres undefined)	nt	-0.6%	nt	nt	nt	nt
CCn1c(/C=C\c2ccccc2C)nc2ccccc2c1=O	i	3.9%	0.3%	?	19.0%	5.2%
Cc1ccccc1NC(=O)c1ccc2c(c1)CCCN2S(C)(=O)=O	nt	5.4%	nt	nt	nt	nt
O=c1[nH]cnc2cc(-c3ccccc3)sc12	16.4µM*	-3.7%	5.4%	6.51µM*	-4.6%	-2.5%
COc1ccc(CC(=O)Nc2nnc(C(C)C)s2)cc1	i	-0.7%	4.3%	i	-4.2%	0.7%
COc1ccccc1-n1cnnc1SCC(=O)NC(C)c1cccc2ccccc12 (centres undefined)	nt	2.0%	nt	nt	nt	nt
Cc1ccc(Sc2ncccc2COC(=O)Nc2c(C)cccc2C)cc1	25.9µM*	12.2%	?	i	?	6.3%
CSc1cccc(NC(=O)COC(=O)C2(c3ccccc3)CC2)c1	i	-10.3%	0.1%	18.4µM*	?	4.8%
Cc1ccc(Nc2ncnc3sc(C)c(C)c23)cc1	i	3.1%	-2.7%	?	-1.4%	2.0%[38.3 µM]
COc1ccc(C2C(C(=O)c3ccc(C)o3)=C(O)C(=O)N2c2cc(C)on2)cc1OC (centres undefined)	i	?	5.9%	i	-5.7%	5.2%
O=c1[nH]cccc1NS(=O)(=O)c1ccccc1Cl	nt	35.5µM*	nt	nt	nt	nt
CCc1cc(-c2n[nH]c(C)c2-c2nc3ccccc3n2C)c(O)cc1O	?	-21.8%	?	i	?	3.1%
C=CCN1N=C(/C=C/c2ccc(OC)cc2)CCC1=O	i	18.5%	1.1%	?	2.6%	-0.6%
O=C(Nc1ccc2oc(-c3ccccc3)nc2c1)c1ccc(F)cc1	nt	11.0%	nt	nt	nt	nt
COc1ccc(N(C(=O)c2ccco2)S(=O)(=O)c2ccc3c(c2)oc(=O)n3C)cc1	nt	-22.0%	nt	nt	nt	nt
CCN(CC)S(=O)(=O)c1cccc(-c2nnc(SCCOc3ccccc3)o2)c1	?	0.0%	9.3%	16.4µM*	-2.2%	1.0%
CCN(CC)S(=O)(=O)c1ccc(N2CCN(C)CC2)c(NC(=O)c2ccccc2F)c1	nt	-5.7%	nt	nt	nt	nt
Cc1cc(=O)oc2cc3occ(-c4ccc5ccccc5c4)c3cc12	nt	-23.3%	nt	nt	nt	nt
COCCCNC(=O)c1ccccc1-c1ncc(-c2ccccc2F)o1	nt	-9.2%	nt	nt	nt	nt
CCCOc1ccccc1C1CC(=O)NC2=C1C(=O)CCC2 (centres undefined)	4.61µM*	9.7%	10.3µM*	?	11.6µM*	20.9%
Cc1cc(C)c(S(=O)(=O)Nc2ccccc2-c2ccccc2)c(C)c1	?	-16.5%	?	18.4µM*	10.0%	?
COc1ccc(-c2cnn3c(N)c(S(=O)(=O)C(C)(C)C)cnc23)cc1	i	-10.4%	15.4%	14.6µM*	?	5.3%[38.3 µM]
COc1ccccc1-n1c2c(cc(C#N)c1=O)C(=O)CC(C)(C)C2	nt	0.4%	nt	nt	nt	nt
Cc1ccc(NC(=S)Nc2cccc3ccccc23)cc1F	i	39.8µM*	?	i	-33.8%	0.1%
SMILES	KB-3-1 cytotox	ALOX12 inh	MCF10A rereplic	KB-V1 MDR tox	SW480 rereplic	PINK1 expr mod
CCCCn1c(-c2sccc2C)n[nH]c1=S	i	39.8µM*	-4.2%	i	-126.5%	1.0%
O=S(=O)(NCCc1coc(-c2ccccc2)n1)c1ccc2ccccc2c1	nt	-24.5%	nt	nt	nt	nt
COc1ccc(C(=O)Nc2ccc(-c3noc([C@@H]4CCCN4CCCc4ccccc4)n3)cn2)cc1	nt	49.1%	nt	nt	nt	nt
Cc1nc(-c2cccnc2)sc1C(=O)Nc1ccc(C(F)(F)F)cc1	i	?	-1.0%	?	-5.5%	1.1%
CN(C)C(=O)c1ccc(-c2nccc(Nc3ccc(F)cc3)n2)cc1	nt	?	nt	nt	nt	0.2%
CSCCC(NS(=O)(=O)c1ccc2ccccc2c1)C(=O)OCC(=O)c1ccc(C(C)C)cc1 (centres undefined)	i	-15.4%	-2.1%	18.4µM*	?	-1.4%
O=C(Cc1ccc(F)cc1)N1CCN(C(=O)c2nnn3c2COC(c2ccc(Cl)cc2)C3)CC1 (centres undefined)	nt	29.3%	nt	nt	nt	nt
CCCOc1ccc(NC(=O)COc2ccc(C)cc2)c2cccnc12	nt	6.7%	nt	nt	nt	nt
COc1cccc(-c2csc(N3CCN(C(=O)Nc4ccccc4Cl)CC3)n2)c1	i	427.9%	18.2%	i	0.6%	-0.2%
Cc1nn(-c2ccc(Cl)cc2)c(=O)c2ccccc12	i	?	-4.8%	i	-12.5%	-0.4%
COc1ccc(NC(=S)/N=C(\N)Nc2nc(C)c3ccc(C)cc3n2)cc1	?	?	-4.3%	i	-1.3%	3.9%
Cc1oc(-c2ccc(Cl)cc2)nc1CSc1nc2c(c(=O)[nH]1)CCC2	nt	22.8%	nt	nt	nt	nt
CC1=NN(c2nc3ccccc3[nH]2)C(=O)/C1=C/N(C)C	5.8µM*	nt	1.9%	?	3.3%	-0.8%
Cc1ccc(-c2ccccc2)n1-c1ccc(C(=O)O)cc1	i	-18.0%	?	i	6.0%	-0.5%
Oc1c(CN2CCN(c3ccccc3)CC2)cc(Br)c2cccnc12	?	-21.0%	-1.8%	i	18.4µM*	2.8%
COC(=O)c1cccc(NC(=O)c2ccc3c(c2)CCC3)c1	nt	26.9%	nt	nt	nt	nt
Cc1ccccc1NS(=O)(=O)c1ccc(C(=O)N2CCCCCCC2)cc1	i	-6.0%	?	?	4.9%	3.2%
CCc1nn2c(=O)cc(CSc3n[nH]c(-c4cccc(C)c4)n3)nc2s1	nt	-25.4%	nt	nt	nt	nt
COc1ccccc1N1CCN(C(c2cccs2)C(C)NS(=O)(=O)c2ccccc2)CC1 (centres undefined)	?	12.9%	-5.1%	i	-2.0%	1.3%
Cn1nnnc1Sc1ncnc2scc(-c3ccsc3)c12	?	-2.7%	16.4µM*	i	?	-0.6%
Cc1ccccc1N/N=C/c1c(C)nc2ccccn12	i	?	16.4µM*	i	14.2%	-3.1%
[O-][n+]1c2ccccc2cc2ccccc21	i	3.5%	18.4µM*	i	18.4µM*	0.0%
CN1CCCC(CN2c3ccccc3Sc3ccccc32)C1 (centres undefined)	i	?	-24.8%	?	?	-0.5%
CN(C)Cc1ccc(-c2nc3cccc4c3n2CCNC4=O)cc1	18.4µM*	-4.7%[57.4 µM]	?	i	?	0.9%
Cc1ccc(CN(C)C(=O)Cn2nnn(-c3cccs3)c2=O)cc1	nt	-29.1%	nt	nt	nt	nt
O=C(Nc1ccc(F)cc1)Nc1ccc(N2CCCC2)c(S(=O)(=O)Nc2ccccc2Cl)c1	20.6µM*	-6.7%	12.8%	?	?	?
O=C1CCN(S(=O)(=O)c2ccccc2)CCCN(C(=O)C2(c3ccccc3)CC2)CCN1	nt	33.9%	nt	nt	nt	nt
